This is an account of results in PubChem BioAssay.

Assay [1] in a line: JHH-DIPG-1 glioma cell viability, MIPE5.0 library, CellTiter-Glo luminescence, qHTS (AID 1347067).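 Note: cells exposed to compound for 48 hours before readout.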 As to conditions: JHH-DIPG-1 glioma viability, CellTiter-Glo ATP luminescence.
Assay [2] can be described thus: growth inhibition of DIPG cells – cell-based, MIPE5.0 library, qHTS (AID 1347068; cut-off not given, nearly all actives have IC50 up to about 30 µM;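 for IC50: cells exposed to compound for 48 hours before viability readout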). As to conditions: SU-DIPG-XXV viability. (Quantitative high-throughput screening tests each substance at several concentrations.)
The nature of assay [3]: viability loss in pontine glioma line – cell-based, SU-DIPG-XVII, MIPE5.0, CellTiter-Glo, qHTS, dose response (AID 1347060).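 For AC50: cells exposed to compound for 48 hours before viability readout.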 As to conditions: CellTiter-Glo ATP luminescence.
The nature of assay [4]: viability loss in pontine glioma line – cell-based, SU-DIPG-XXV, MIPE5.0, CellTiter-Glo, qHTS, dose response (AID 1347065).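 Note: cells exposed to compound for 48 hours before ATP readout.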 As to conditions: CellTiter-Glo ATP luminescence. A general note: In ATP-based viability assays light output follows the ATP content of the culture.
Assay [5] in a line: growth inhibition, single agent or in combination, cell-based, chromothripsis tumors, cisplatin or BGB combos (AID 1671449; in the data active = inhibition above about 80%;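 note: cells exposed for 96 hours; 0% = vehicle DMSO and 100% = killing by high DMSO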). As to conditions: LFS_MB_P medulloblastoma cells.
Assay [6] is described as follows: growth inhibition, single agent and combos, cell-based, chromothripsis tumors, cisplatin or BGB combos (AID 1671450; in the data active = inhibition above about 80%;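 note: cells exposed to compound for four days; 0% = vehicle DMSO and 100% = cell killing by high DMSO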). As to conditions: HDN33 neuroblastoma cells, stronger effect = higher value.
The nature of assay [7]: growth inhibition, single agents and combos, ICB984, cell-based, cisplatin or BGB combos, synergistic combos for chromothripsis tumors (AID 1671451; call rule not given here;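 note: cells exposed for 96 hours before readout; 0% = vehicle DMSO and 100% = killing by high DMSO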). The following applies: ICB984 medulloblastoma cells, drug combinations, stronger effect = higher value.
Assay [8] is described as follows: growth inhibition, single agents and combos, LFS_MB_1R, cell-based, cisplatin or BGB combos, synergistic combos for chromothripsis tumors (AID 1671452; in the data active = inhibition above about 80%;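 note: cells exposed for 96 hours before readout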). As to conditions: LFS_MB_1R medulloblastoma cells, stronger effect = higher value.
Assay [9] is described as follows: growth inhibition, single agents and combos, HTB85, cell-based, BGB or cisplatin IC20 combos, synergistic combos for chromothripsis tumors (AID 1671453; in the data active = inhibition above about 80%;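 note: cells exposed for 96 hours before readout; 0% = vehicle DMSO and 100% = high DMSO killing control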). The following applies: HTB85 osteosarcoma cells, drug combinations, stronger effect = higher value.
The nature of assay [10]: growth inhibition, single agents and combos, CRL2098, cell-based, BGB or cisplatin IC20 combos, synergistic combos for chromothripsis tumors (AID 1671454; in the data active = inhibition above about 80%;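 note: cells exposed for 96 h before readout; 0% = vehicle DMSO and 100% = killing by high DMSO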). As to conditions: CRL2098 osteosarcoma cells, drug combinations, stronger effect = higher value.
Assay [11] in a line: growth inhibition, single agents and combos, HD-MB03, cell-based, BGB or cisplatin IC20 combos, synergistic combos for chromothripsis tumors (AID 1671455; in the data active = inhibition above about 83%;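 note: 0% = vehicle DMSO and 100% = high DMSO as cytotoxic control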). The following applies: HD-MB03 medulloblastoma cells, stronger effect = higher value.
Assay [12] in a line: growth inhibition, single agents and combos, UWB1.289, cell-based, BGB or cisplatin combos, synergistic combos for chromothripsis tumors (AID 1671456; in the data active = inhibition above about 80%;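 note: cells exposed to compound for four days; 0% = vehicle DMSO and 100% = killing by high DMSO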). As to conditions: UWB1.289 ovarian carcinoma cells, stronger effect = higher value.
A short description of assay [13]: growth inhibition, single agents and combos, LFS_MB_2R, cell-based, cisplatin combos, synergistic combos for chromothripsis tumors (AID 1671457; in the data active = inhibition above about 80%;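 note: cells exposed to compound for four days before readout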). As to conditions: LFS_MB_2R medulloblastoma cells, stronger effect = higher value.
Assay [14] is described as follows: growth inhibition, MDA-MB-436, cell-based, BGB or cisplatin combos, synergistic combos for chromothripsis tumors (AID 1671458; call rule not given here;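 note: cells exposed for 96 hours; 0% = vehicle DMSO and 100% = killing by high DMSO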). As to conditions: MDA-MB-436 breast carcinoma growth inhibition, drug combinations, stronger effect = higher value.
The nature of assay [15]: UWB1.289_BRCA1 ovarian cancer growth, cell-based, BGB or cisplatin combinations (AID 1671459; in the data active = inhibition above about 80%). The following applies: UWB1.289 BRCA1 ovarian carcinoma, drug combinations, stronger effect = higher value.
A short description of assay [16]: BT084 cell growth, single and combined drugs, ICGC_MB145, cisplatin and BGB IC40 combos (AID 1671461; in the data active = inhibition above about 80%;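 note: cells exposed to drugs for 96 hours; 0% = vehicle DMSO and 100% = high DMSO full killing control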). The following applies: BT084 medulloblastoma cells, drug combinations, stronger effect = higher value.
The nature of assay [17]: RCMB18 cell growth, single agent and combined, cisplatin and BGB IC40 combos (AID 1671462; in the data active = inhibition above about 80%;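 note: cells exposed to compound for four days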). The following applies: RCMB18 medulloblastoma cells, stronger effect = higher value.
Assay [18] in a line: CRL1545 cell growth, single agent and combined, cisplatin and BGB IC20 combos (AID 1671464; in the data active = inhibition above about 80%;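 note: cells exposed to compound for 96 hours before readout; 0% = vehicle DMSO and 100% = high DMSO killing control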). The following applies: CRL1545 osteosarcoma cells, stronger effect = higher value.
Assay [19] in a line: EMT-state selective cytotoxicity in co-culture – imaging, PC-3E GFP, TEM4-18 mCherry, primary screen (AID 1345086;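 active = compounds killing one labelled cell type while sparing the other, by normalised counts and ratio limits, not self-fluorescent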;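 for all read-outs here: cells exposed to compound for 72 h before imaging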;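 for red/green cell ratio (normalised): normalised mesenchymal count divided by normalised epithelial count so high means epithelial killing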). As to conditions: PC-3E GFP / TEM4-18 mCherry co-culture, imaging cell counts, at 1 µM; for red/green cell ratio (normalised): actives lie on both sides, counts scaled to control wells, 1 = unselective.
[20] abbreviates: measured here: combination with BGB IC40, at 0.05 µM.
Where [21] appears, read: measured here: with BGB IC20 combination, at 0.5 µM.
Setting [22] is: measured here: with cisplatin IC20 combination, at 0.5 µM.
[23] abbreviates: measured here: combination with cisplatin, at 0.5 µM.
Where [24] appears, read: measured here: combination with cisplatin, at 5 µM.
Where [25] appears, read: measured here: epithelial PC-3E GFP cell survival.
[26] abbreviates: measured here: mesenchymal TEM4-18 mCherry cell survival.

The structures appear in SMILES notation. Records with an inconclusive call do not appear. Active and inactive are the calls of the source. Unless noted, no cut-off is given here; in the data, nearly all actives have AC50 up to about 26 µM. Numbered stars: 1 amine (or outer) side, 2 acyl side, 3 side chain; on linkers, the order of the positions; unused ones are H or OH. Bridge positions count the residues as written; N and C are the ends. Square brackets hold non-standard residues; d marks the D form. Peptide text beside a SMILES is read from it. I, II: the chains in the order shown. Actinocin(9to1) = Cc1c2oc3c(C)ccc(C(=O)[*:1])c3nc-2c(C(=O)[*:2])c(N)c1=O; NMeV = CN[CH](C(=O)O)C(C)C; Sar = CNCC(=O)O

Consider `O=C1C(c2c(O)[nH]c3ccccc23)=Nc2ccccc21`, for which the compound was classed as inactive in [1] and in assay [2].

Regarding `COc1cc(C[C@@H](CO)[C@H](CO)Cc2ccc(O)c(OC)c2)ccc1O`, the compound was classed as inactive in [3], in assay [4], in assay [1] and in [2].

`O=C(O)C[C@H](O)C[C@H](O)/C=C/c1c(C2CC2)nc2ccccc2c1-c1ccc(F)cc1`: the AC50 in assay [4] and in assay [1] was 9340 nM (active) throughout. The outcome in [2] was inactive.

Consider `O=C1c2c(O)cc(O)cc2O[C@H](c2ccc(O)c(O)c2)[C@H]1O`, for which the outcome in [4], in assay [1] and in assay [2] was inactive.

Turning to `CC1CNc2c(cccc2S(=O)(=O)N[C@@H](CCCN=C(N)N)C(=O)N2CC[C@@H](C)C[C@@H]2C(=O)O)C1` (stereo partly specified), the result in assay [4], in assay [1] and in [2] was inactive.

As for `CC1c2cccc(O)c2C(O)=C2C(=O)C3(O)C(O)=C(C(N)=O)C(=O)C(N(C)C)C3C(O)C21` (stereo unspecified), the compound was classed as inactive in [1] and in assay [2].

As for `CO[C@H]1/C=C/O[C@@]2(C)Oc3c(C)c(O)c4c(O)c(c(C=NN5CCN(C)CC5)c(O)c4c3C2=O)NC(=O)/C(C)=C\C=C\[C@H](C)[C@H](O)[C@@H](C)[C@@H](O)[C@@H](C)[C@H](OC(C)=O)[C@@H]1C`, the inhibition (as a rule, the relative decrease from the control value, in per cent) is -11% (inactive) in assay [5] (at 0.5 µM, stronger effect = higher value); -12.4% in assay [5] (measured here: combination with BGB IC20, at 0.005 µM); -11.3% in assay [5] (measured here: combination with BGB IC40, at 0.005 µM); 7.63% in [5] (setting [20]); -13.1% in assay [5] (measured here: combination with cisplatin, at 0.5 µM, stronger effect = higher value); 25% in assay [5] (measured here: combination with cisplatin, at 5 µM, stronger effect = higher value). Moreover, the inhibition in assay [6] (BGB combo, at 5 µM) is 2%; in [6] (at 0.5 µM) it was 2.94% (inactive); in [6] (cisplatin combo, at 5 µM), -6.32%; in assay [6] (setting [21]) it was 7.7%; in assay [6] (setting [22]), 10.2%; in [6] (single agent, at 5 µM), 0.074%. In addition, the inhibition in [7] (BGB IC20 combo, at 0.005 µM) is 6.74%; in assay [7] (BGB IC40 combo, at 0.005 µM), -7.18%; in assay [7] (BGB IC40 combo, at 0.05 µM) it was 33.5%; in assay [7] (at 0.5 µM) it was -10.8% (inactive); in [7] (cisplatin combo, at 0.05 µM), 33.5%; in assay [7] (cisplatin combo, at 0.5 µM), -9.79%. The inhibition was -23.1% in assay [7] (cisplatin combo, at 5 µM); -0.291% in assay [7] (measured here: 5 uM single agent, at 5 µM); -13.7% (inactive) in assay [8] (at 0.5 µM); -25.4% in assay [8] (setting [20]); 34.7% in [8] (setting [23]); 6.61% in assay [8] (setting [24]). The inhibition in assay [9] (at 0.5 µM) is -9.22% (inactive); in assay [9] (measured here: with BGB IC20, at 0.5 µM), -34.1%; in assay [9] (measured here: with BGB IC20, at 5 µM) it was 19.8%; in assay [9] (measured here: with cisplatin IC20, at 0.5 µM), -3.74%; in assay [9] (measured here: with cisplatin IC20, at 5 µM) it was 32.8%; in assay [9] (single agent, at 5 µM), 32.5%. Also, the inhibition in [10] (at 0.5 µM) is -28.2% (inactive); in assay [10] (measured here: combination with BGB at IC20, at 0.5 µM) it was -20.5%; in assay [10] (measured here: combination with cisplatin at IC20, at 0.5 µM), -57.4%; in assay [11] (at 0.5 µM) it was -2.23% (inactive); in [11] (measured here: combo with BGB at IC20, at 0.5 µM), -1.06%; in assay [11] (measured here: combo with cisplatin at IC20, at 0.5 µM) it was -3.79%. In addition, the inhibition in [12] (at 0.5 µM) was 6.08% (inactive); in [12] (measured here: inhibition with BGB combination, at 0.05 µM), 0.522%; in [12] (measured here: inhibition with cisplatin combination, at 0.05 µM), -2.06%; in [13] (at 0.5 µM) it was -16.1% (inactive); in assay [13] (setting [23]) it was -10.3%; in assay [13] (setting [24]), 19.4%. Also, the inhibition in [14] (at 0.5 µM) was -11.2% (inactive); in [14] (measured here: BGB combination, at 0.5 µM), -8.37%; in assay [14] (measured here: BGB combination, at 5 µM), 1.85%; in assay [14] (measured here: cisplatin combination, at 0.5 µM), -22.5%; in [14] (measured here: cisplatin combination, at 5 µM) it was 4.56%; in [15] (BGB combination, concentration series, at 5 µM), 33.9%. Besides, the inhibition in assay [15] (at 0.5 µM) was 4.15% (inactive); in [15] (cisplatin combination, concentration series, at 5 µM), 22%; in [16] (at 0.5 µM), -5.85% (inactive); in [16] (cisplatin combination, at 0.5 µM), -3.4%; in assay [16] (cisplatin combination, at 5 µM), -36.2%; in assay [16] (measured here: BGB IC40 combination 0.05 uM, at 0.05 µM) it was -6.21%. Moreover, the inhibition in assay [16] (single agent, at 5 µM) was -1.11%; in [17] (at 0.5 µM), -18.2% (inactive); in [17] (cisplatin combo, at 5 µM), 4.58%; in assay [17] (measured here: BGB IC40 combination, at 0.05 µM), -7.26%; in assay [17] (setting [23]) it was -16%; in assay [17] (single agent, at 5 µM), -21.9%. Moreover, the inhibition was -32.1% (inactive) in assay [18] (at 0.5 µM); -8.55% in assay [18] (setting [21]); -44% in assay [18] (setting [22]); 6.37% in assay [18] (single agent, at 0.05 µM); 27.5% in [18] (single agent, at 5 µM).

As for `C[n+]1ccccc1C=NO`, in assay [19], the red/green cell ratio (normalised) is 1.01 (inactive). Further, the figures for the normalised cell number in assay [19] (setting [25]) and in assay [19] (setting [26]) were 1 and 1.02, respectively.

For the compound `Cc1c2oc3c(C)ccc(C(=O)NC4C(=O)NC(C(C)C)C(=O)N5CCCC5C(=O)N(C)CC(=O)N(C)C(C(C)C)C(=O)OC4C)c3nc-2c(C(=O)NC2C(=O)NC(C(C)C)C(=O)N3CCCC3C(=O)N(C)CC(=O)N(C)C(C(C)C)C(=O)OC2C)c(N)c1=O` (stereo unspecified) (I: TVP[Sar][NMeV] / II: TVP[Sar][NMeV]; ester I:1-I:C, II:1-II:C; linker I:N-II:N via Actinocin(9to1); configuration not given here), the AC50 – broadly, the midpoint of the concentration-response curve, whichever way the signal moves – is 4.07 nM (active) in [3], 18.2 nM (active) in assay [4] and 6.45 nM (active) in assay [1]. In assay [2], the half-maximal inhibitory concentration (IC50) (in general, the midpoint of a concentration-inhibition curve) is 72.3 nM (active).

As to `CCCc1nc(C(C)(C)O)c(C(=O)O)n1Cc1ccc(-c2ccccc2-c2nn[nH]n2)cc1`, the red/green cell ratio (normalised) in assay [19] was 1.01 (inactive). The results for the normalised cell number in assay [19] (setting [25]) and in [19] (setting [26]) were 1.21 and 1.22, respectively. The compound was classed as inactive in assay [3], in assay [4], in assay [1] and in [2].
